Measurements as given in the supplement of paper PMC10849652.
About 8,800 targets were measured; listed, in parts, are those with a hit and a random draw of the rest. About 0.5% of all pairs of compound and target were hits.

How the values were obtained:
Test in all cases: log2 fold change, soluble protein after heating vs DMSO (PISA); higher = thermal stabilisation; K562 lysate, 10 uM; active = over 0.2 and 3.5 SD of the protein, either way, in both replicates (recomputed)
erlotinib = compound: C#Cc1cccc(Nc2ncnc3cc(OCCOC)c(OCCOC)cc23)c1 [erlotinib]
Method in brief: (§1)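 K562 pellets were dounce-homogenised in PBS pH 7.4 with 1 mM MgCl2, and the crude extract at 1 mg/mL protein was treated with 10 μM compound for 30 min. Aliquots were heated for 3 min across 48°C-58°C, pooled, and brought to 0.5% NP-40 at 4°C; soluble protein was the supernatant after 21,000xg for 90 min. Soluble protein was quantified by TMTpro 16plex LC-MS/MS with channel sums equalised, and reported as log2 fold change in thermal stability against DMSO controls, with values from duplicates.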

[1] = compound: C/C(=N\NC(=O)C1=CC(=CC=C1)S(=O)(=O)N2CCOCC2)/C3=C(C=CC(=C3)Cl)O
Method in brief: as §1

[2] = compound: C1=CC(=CC=C1C2=NC3=C(N2)C=C(C=C3)C(=O)N)OC4=CC=C(C=C4)Cl
Method in brief: as §1

[3] = compound: C1=CC2=C(C=CC(=C2)/C=C\3/C(=O)NC(=NCC4=CC=CS4)S3)N=C1
Method in brief: as §1

[4] = compound: C1=CC2=NC=CN=C2C=C1/C=C/3\C(=O)NC(=O)S3
Method in brief: as §1

[5] = compound: C1=CC=C(C=C1)C2=NC(=C(N2)C3=CC=NC=C3)C4=CC(=C(C=C4)Cl)O
Method in brief: as §1

[6] = compound: C1=CC=C2C(=C1)C3=NNC4=CC=CC(=C43)C2=O
Method in brief: as §1

[7] = compound: C1CCN(C1)C(=O)NC2=CC=CC(=C2)NC3=NC=C(C(=N3)NCCC4=CN=CN4)Br
Method in brief: as §1

[8] = compound: C1CN(CCC1(CC2=CC=C(C=C2)Cl)N)C3=NC=NC4=C3C=CN4
Method in brief: as §1

IRAK-1-4 Inhibitor I = compound: C1COCCN1CCN2C3=CC=CC=C3N=C2NC(=O)C4=CC(=CC=C4)[N+](=O)[O-] [IRAK-1-4 Inhibitor I]
Method in brief: as §1

ibrutinib = compound: C=CC(=O)N1CCC[C@@H](n2nc(-c3ccc(Oc4ccccc4)cc3)c3c(N)ncnc32)C1 [ibrutinib]
Method in brief: as §1

[9] = compound: CC(=O)c1cnc2ccc(-c3cc(Cl)c(O)c(Cl)c3)nc2c1N[C@H]1CC[C@H](CN(C)C)CC1
Method in brief: as §1

ralimetinib = compound: CC(C)(C)Cn1c(N)nc2ccc(-c3[nH]c(C(C)(C)C)nc3-c3ccc(F)cc3)nc21 [ralimetinib]
Method in brief: as §1

[10] = compound: CC(C)(O)CC(=O)NCCn1ccc2ncnc(Nc3ccc(Oc4cccc(C(F)(F)F)c4)c(Cl)c3)c21
Method in brief: as §1

[11] = compound: CC(C)C1=C2N=C(C=C(N2N=C1)NCC3=CC=CC=C3)NCCCCCCN
Method in brief: as §1

[12] = compound: CC1=C(C(CC(=O)N1)C2=CC=C(C=C2)C(F)(F)F)C(=O)NC3=C(C=C4C(=C3)C=NN4)F
Method in brief: as §1

[13] = compound: CC1=C(C2=C(C=C1)C(=O)C3=CC=CC=C3N2CCCN)C
Method in brief: as §1

[14] = compound: CC1=C(C=C(C=C1)NC(=O)C2=CC(=CC=C2)C(C)(C)C#N)NC3=CC4=C(C=C3)N=CN(C4=O)C
Method in brief: as §1

[15] = compound: CC1=C(C=C(C=C1)NC(=O)C2=CC(=CC=C2)N(C)C)NC(=O)C3=CC=C(C=C3)O
Method in brief: as §1

[16] = compound: CC1=CC=C(C=C1)SC2=C3C=C(SC3=CN=C2)C(=O)N
Method in brief: as §1

Measured: log2 fold change

KARS1 (UniProt Q15046)
UniProt Q15046, sequence (Q15046 whole entry, looked up): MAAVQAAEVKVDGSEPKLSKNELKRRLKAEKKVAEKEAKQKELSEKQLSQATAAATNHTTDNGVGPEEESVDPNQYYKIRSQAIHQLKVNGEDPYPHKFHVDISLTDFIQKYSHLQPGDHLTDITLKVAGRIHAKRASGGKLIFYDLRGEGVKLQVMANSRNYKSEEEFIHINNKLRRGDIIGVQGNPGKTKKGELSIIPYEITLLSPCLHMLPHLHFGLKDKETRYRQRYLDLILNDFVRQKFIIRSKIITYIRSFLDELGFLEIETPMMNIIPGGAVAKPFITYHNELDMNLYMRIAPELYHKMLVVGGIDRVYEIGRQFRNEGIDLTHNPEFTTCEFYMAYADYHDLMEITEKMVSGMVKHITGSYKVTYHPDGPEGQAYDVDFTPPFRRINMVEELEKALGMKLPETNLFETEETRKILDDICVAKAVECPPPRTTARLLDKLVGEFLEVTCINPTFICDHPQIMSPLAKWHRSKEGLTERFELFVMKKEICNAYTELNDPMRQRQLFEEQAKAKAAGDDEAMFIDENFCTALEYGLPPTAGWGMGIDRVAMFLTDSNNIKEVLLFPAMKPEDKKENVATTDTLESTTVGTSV
inactive: erlotinib -0.015 | [1] 0.002 | [2] -0.04 | [3] -0.016 | [4] -0.005 | [5] 0.004 | [6] -0.021 | [7] -0.006 | [8] -0.021 | IRAK-1-4 Inhibitor I -0.017 | ibrutinib 0.009 | [9] 0.012 | ralimetinib 0.016 | [10] 0.018 | [11] 0.001 | [12] -0.011 | [13] 0.024 | [14] -0.014 | [15] 0.015 | [16] 0.029

HDHD5 (UniProt Q9BXW7)
UniProt Q9BXW7, sequence (Q9BXW7 whole entry, looked up): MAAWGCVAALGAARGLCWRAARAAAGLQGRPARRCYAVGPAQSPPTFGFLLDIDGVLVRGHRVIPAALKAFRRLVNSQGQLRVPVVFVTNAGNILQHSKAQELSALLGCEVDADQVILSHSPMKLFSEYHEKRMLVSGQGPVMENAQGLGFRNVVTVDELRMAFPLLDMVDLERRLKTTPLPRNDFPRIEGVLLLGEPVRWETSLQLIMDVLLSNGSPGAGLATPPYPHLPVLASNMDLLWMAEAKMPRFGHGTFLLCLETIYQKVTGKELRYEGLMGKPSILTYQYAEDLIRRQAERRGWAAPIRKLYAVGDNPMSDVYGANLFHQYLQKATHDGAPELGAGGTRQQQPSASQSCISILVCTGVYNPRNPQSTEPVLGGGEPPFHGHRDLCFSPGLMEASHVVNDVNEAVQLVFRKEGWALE
inactive: erlotinib -0.015 | [1] -0.038 | [2] 0.012 | [3] 0.07 | [4] 0.022 | [5] -0.006 | [6] -0.027 | [7] -0.023 | [8] -0.05 | IRAK-1-4 Inhibitor I 0.051 | ibrutinib -0.027 | [9] 0.018 | ralimetinib 0 | [10] 0.073 | [11] -0.042 | [12] 0.011 | [13] -0.023 | [14] -0.007 | [15] 0.024 | [16] -0.001

HDAC1 (UniProt Q13547)
UniProt Q13547, sequence (Q13547 whole entry, looked up): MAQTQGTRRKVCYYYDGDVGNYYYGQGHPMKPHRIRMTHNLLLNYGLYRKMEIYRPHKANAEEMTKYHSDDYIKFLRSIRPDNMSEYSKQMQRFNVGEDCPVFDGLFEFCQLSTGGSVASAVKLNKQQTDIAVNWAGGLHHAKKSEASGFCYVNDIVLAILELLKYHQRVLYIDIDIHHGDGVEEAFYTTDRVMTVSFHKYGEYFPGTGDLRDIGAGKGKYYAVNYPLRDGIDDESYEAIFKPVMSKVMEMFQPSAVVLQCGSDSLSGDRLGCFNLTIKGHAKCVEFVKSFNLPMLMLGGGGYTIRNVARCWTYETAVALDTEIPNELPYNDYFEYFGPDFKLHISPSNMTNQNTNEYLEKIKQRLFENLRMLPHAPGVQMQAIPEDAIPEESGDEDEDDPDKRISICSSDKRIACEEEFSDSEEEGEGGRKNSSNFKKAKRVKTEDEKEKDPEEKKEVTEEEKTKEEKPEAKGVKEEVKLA
inactive: erlotinib 0 | [1] -0.046 | [2] -0.012 | [3] 0.015 | [4] 0.003 | [5] -0.013 | [6] -0.024 | [7] -0.014 | [8] -0.036 | IRAK-1-4 Inhibitor I -0.043 | ibrutinib -0.026 | [9] -0.001 | ralimetinib 0.031 | [10] 0.01 | [11] -0.001 | [12] 0.001 | [13] -0.008 | [14] -0.022 | [15] 0.008 | [16] 0.011

GTF2A1 (UniProt P52655)
UniProt P52655, sequence (P52655 whole entry, looked up): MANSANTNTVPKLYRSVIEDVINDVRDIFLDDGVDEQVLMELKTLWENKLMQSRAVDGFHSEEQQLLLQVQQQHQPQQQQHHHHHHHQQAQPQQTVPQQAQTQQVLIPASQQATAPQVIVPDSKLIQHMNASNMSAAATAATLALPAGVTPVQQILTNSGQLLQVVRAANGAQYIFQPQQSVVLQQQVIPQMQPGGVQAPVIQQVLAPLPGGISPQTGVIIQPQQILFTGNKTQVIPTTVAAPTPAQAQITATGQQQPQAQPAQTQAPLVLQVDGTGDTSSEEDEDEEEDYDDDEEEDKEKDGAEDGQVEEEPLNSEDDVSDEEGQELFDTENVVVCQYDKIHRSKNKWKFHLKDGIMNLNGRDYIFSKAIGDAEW
inactive: erlotinib 0.031 | [1] -0.008 | [2] 0.015 | [3] 0.026 | [4] -0.01 | [5] -0.038 | [6] -0.061 | [7] -0.04 | [8] -0.01 | IRAK-1-4 Inhibitor I 0.033 | ibrutinib -0.009 | [9] -0.046 | ralimetinib 0.015 | [10] -0.016 | [11] -0.036 | [12] -0.069 | [13] -0.021 | [14] -0.013 | [15] 0.008 | [16] -0.014

HAUS2 (UniProt Q9NVX0)
UniProt Q9NVX0, sequence (Q9NVX0 whole entry, looked up): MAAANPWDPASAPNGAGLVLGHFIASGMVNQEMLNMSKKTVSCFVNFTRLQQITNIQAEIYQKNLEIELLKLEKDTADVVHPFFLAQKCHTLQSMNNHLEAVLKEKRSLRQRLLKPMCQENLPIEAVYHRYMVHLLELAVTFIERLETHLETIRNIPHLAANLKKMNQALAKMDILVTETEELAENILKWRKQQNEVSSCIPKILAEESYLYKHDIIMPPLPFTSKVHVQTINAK
inactive: erlotinib 0 | [1] 0.045 | [2] -0.12 | [3] 0.116 | [4] -0.02 | [5] 0.03 | [6] 0.031 | [7] -0.015 | [8] 0.026 | IRAK-1-4 Inhibitor I 0.003 | ibrutinib 0.145 | [9] 0.1 | ralimetinib 0.054 | [10] 0.058 | [11] 0.003 | [12] 0.026 | [13] -0.079 | [14] -0.017 | [15] 0.023 | [16] -0.021

HSPA14 (UniProt Q0VDF9)
UniProt Q0VDF9, sequence (Q0VDF9 whole entry, looked up): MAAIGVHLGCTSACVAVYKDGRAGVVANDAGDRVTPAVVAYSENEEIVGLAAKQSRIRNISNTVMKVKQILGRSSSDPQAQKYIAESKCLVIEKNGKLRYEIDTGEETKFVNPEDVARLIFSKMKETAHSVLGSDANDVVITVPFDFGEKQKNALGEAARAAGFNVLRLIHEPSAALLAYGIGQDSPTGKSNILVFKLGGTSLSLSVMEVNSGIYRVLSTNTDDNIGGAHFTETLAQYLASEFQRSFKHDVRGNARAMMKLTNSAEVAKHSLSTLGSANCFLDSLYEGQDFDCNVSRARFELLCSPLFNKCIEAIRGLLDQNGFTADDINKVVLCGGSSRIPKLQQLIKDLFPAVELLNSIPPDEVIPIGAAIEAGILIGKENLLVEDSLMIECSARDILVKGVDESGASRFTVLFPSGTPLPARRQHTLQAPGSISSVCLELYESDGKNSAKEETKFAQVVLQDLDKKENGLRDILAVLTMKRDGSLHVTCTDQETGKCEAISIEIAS
inactive: erlotinib 0.014 | [1] 0.025 | [2] -0.009 | [3] 0.009 | [4] 0.012 | [5] 0.049 | [6] -0.035 | [7] 0.018 | [8] 0.014 | IRAK-1-4 Inhibitor I 0.003 | ibrutinib 0.004 | [9] -0.008 | ralimetinib 0.009 | [10] -0.013 | [11] -0.032 | [12] -0.02 | [13] -0.009 | [14] -0.012 | [15] 0.033 | [16] 0.004

GMIP (UniProt Q9P107)
UniProt Q9P107, sequence (Q9P107 whole entry, looked up): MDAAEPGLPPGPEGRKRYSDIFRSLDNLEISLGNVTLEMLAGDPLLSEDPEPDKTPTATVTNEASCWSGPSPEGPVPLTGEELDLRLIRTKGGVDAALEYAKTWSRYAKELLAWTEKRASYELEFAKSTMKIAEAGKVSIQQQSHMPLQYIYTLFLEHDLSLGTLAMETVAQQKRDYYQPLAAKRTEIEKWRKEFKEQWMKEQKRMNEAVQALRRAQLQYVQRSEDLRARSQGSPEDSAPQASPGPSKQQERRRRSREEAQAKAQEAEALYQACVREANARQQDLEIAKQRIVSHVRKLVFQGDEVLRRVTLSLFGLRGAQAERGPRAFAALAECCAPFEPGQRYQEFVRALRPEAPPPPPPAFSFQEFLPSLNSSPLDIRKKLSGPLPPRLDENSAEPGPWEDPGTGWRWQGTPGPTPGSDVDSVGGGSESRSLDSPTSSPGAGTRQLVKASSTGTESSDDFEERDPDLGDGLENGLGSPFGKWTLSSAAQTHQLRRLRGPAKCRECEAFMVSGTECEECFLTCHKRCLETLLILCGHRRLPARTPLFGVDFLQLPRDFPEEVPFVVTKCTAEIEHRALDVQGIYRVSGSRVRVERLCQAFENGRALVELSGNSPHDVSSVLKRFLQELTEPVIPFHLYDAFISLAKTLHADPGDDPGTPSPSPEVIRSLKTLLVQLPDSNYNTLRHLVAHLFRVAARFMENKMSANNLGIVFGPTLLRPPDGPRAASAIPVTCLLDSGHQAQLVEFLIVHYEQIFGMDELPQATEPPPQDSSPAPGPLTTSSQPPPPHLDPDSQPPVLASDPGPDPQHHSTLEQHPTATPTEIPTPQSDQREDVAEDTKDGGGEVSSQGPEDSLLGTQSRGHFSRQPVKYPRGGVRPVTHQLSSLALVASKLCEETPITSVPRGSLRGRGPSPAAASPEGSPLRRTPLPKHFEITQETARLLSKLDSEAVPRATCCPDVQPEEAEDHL
inactive: erlotinib 0.014 | [1] 0.019 | [2] -0.02 | [3] -0.029 | [4] 0.009 | [5] 0.068 | [6] 0.03 | [7] -0.063 | [8] 0.019 | IRAK-1-4 Inhibitor I 0.025 | ibrutinib 0.182 | [9] 0.027 | ralimetinib 0.023 | [10] -0.11 | [11] -0.017 | [12] 0.029 | [13] 0.03 | [14] 0.019 | [15] -0.068 | [16] 0.045

HS1BP3 (UniProt Q53T59)
UniProt Q53T59, sequence (Q53T59 whole entry, looked up): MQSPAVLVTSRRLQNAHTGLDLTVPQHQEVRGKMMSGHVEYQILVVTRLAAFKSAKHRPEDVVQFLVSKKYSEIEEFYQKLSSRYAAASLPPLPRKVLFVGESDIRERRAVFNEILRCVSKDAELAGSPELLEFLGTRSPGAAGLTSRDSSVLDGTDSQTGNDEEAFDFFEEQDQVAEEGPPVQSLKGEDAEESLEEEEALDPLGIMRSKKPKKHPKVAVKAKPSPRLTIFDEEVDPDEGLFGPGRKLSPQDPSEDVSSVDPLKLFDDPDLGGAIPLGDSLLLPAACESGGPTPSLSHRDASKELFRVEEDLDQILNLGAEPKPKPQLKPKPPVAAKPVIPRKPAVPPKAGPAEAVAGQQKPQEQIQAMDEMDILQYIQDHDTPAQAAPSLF
inactive: erlotinib -0.019 | [1] -0.04 | [2] 0.007 | [3] -0.013 | [4] -0.027 | [5] -0.031 | [6] 0.029 | [7] -0.022 | [8] 0.01 | IRAK-1-4 Inhibitor I 0.01 | ibrutinib -0.01 | [9] 0.001 | ralimetinib 0.017 | [10] 0 | [11] -0.013 | [12] 0.005 | [13] 0.056 | [14] 0.016 | [15] -0.005 | [16] -0.013
